Results filed as inconclusive are left out. Active and inactive are the calls of the source. Unless noted, the call rests on the fitted dose curve; in most records, active means well fitted curve in the direction sought with a large enough effect in the repeat runs; inconclusive means weak or mixed curves; inactive means no such curve, though single readings can be large; an effect the other way counts as inactive or inconclusive.
Assays:
[1] = qHTS assay to identify small molecule antagonists of the estrogen related receptor (ERR) signaling pathway from Tox21 library (AID 1224848); conditions: ERR reporter cell line, luciferase antagonist mode, 18 h; series mostly up to 92.4 µM; further: potency means the concentration at half of the fitted maximal effect; nearly all actives have a fitted effect of over 50% in size
Procedure, shortened: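 Compounds dissolved in DMSO are pin-transferred onto ERR reporter cells (2,000 per well) that have settled for 6 h at 37 C. Plates then incubate 18 h at 37 C before ONE-Glo luciferase reagent and a luminescence read 30 min later.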

[2] = qHTS assay to identify small molecule agonists of the estrogen related receptor (ERR) signaling pathway from Tox21 library (AID 1224849; calls by dose curve; further: on the % scale 0 is the no-effect control and ±100 the full control effect; nearly all actives have a fitted effect of over 15% in size); conditions: ERR reporter cell line, ONE-Glo luciferase, 18 h; at 92.4 µM (top of the series) unless noted
Procedure, shortened: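 Luminescent agonist read-out (One-Glo, 30-minute room-temperature incubation) following 18-hour compound treatment at 37 C of the ERR cell line, which had been plated 6 hours before dosing.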

[3] = qHTS RealTime-Glo MT Cell Viability Assay in HEK293 cells - 32 hour (AID 1224868); conditions: RealTime-Glo luminescence; series mostly up to 76.8 µM; further: potency means the concentration at half of the fitted maximal effect; nearly all actives have a fitted effect of over 50% in size
Procedure, shortened: (§1)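 Reads taken at 0, 8, 16, 24, 32 and 40 h from the same wells. HEK293 cells (600/well) carried RealTime-Glo reagents from seeding, with compound added after a 5 h settle at 37 C.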

[4] = A CellTox Green Cytotoxicity Assay to monitor cytotoxicity in HEK293 cells - 0 hour (AID 1224869); conditions: CellTox Green fluorescence; series mostly up to 76.8 µM; further: on the % scale 0 is the no-effect control and ±100 the full control effect; nearly all actives have a fitted effect of over 50% in size
Procedure, shortened: (§2)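 Fluorescence from a DNA-binding dye excluded by viable cells was measured repeatedly in the same HEK293 wells (600 cells/well) during continuous compound exposure at 37 C. Each assay gives one read point: 0, 8, 16, 24, 32 or 40 h.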

[5] = qHTS RealTime-Glo MT Cell Viability Assay in HepG2 cells - 40 hour (AID 1224870); conditions: RealTime-Glo luminescence; series mostly up to 76.8 µM; further: nearly all actives have a fitted effect of over 50% in size; further: potency means the concentration at half of the fitted maximal effect; on activity change, negative = cytotoxic: on the % scale 0 is the no-effect control and ±100 the full control effect
Procedure, shortened: (§3)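 HepG2 cells (600/well) mixed with RealTime-Glo MT reagent, settled 5 h at 37 C/5% CO2 before compound addition. Nonlytic NanoLuc luminescence from viable-cell prosubstrate reduction read repeatedly during 40 h treatment at 37 C.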

[6] = qHTS RealTime-Glo MT Cell Viability Assay in HEK293 cells - 16 hour (AID 1224872); conditions: RealTime-Glo luminescence; series mostly up to 76.8 µM; further: nearly all actives have a fitted effect of over 50% in size; further: potency means the concentration at half of the fitted maximal effect
Procedure, shortened: as §1

[7] = qHTS RealTime-Glo MT Cell Viability Assay in HepG2 cells - 8 hour (AID 1224873); conditions: RealTime-Glo luminescence; series mostly up to 76.8 µM; further: nearly all actives have a fitted effect of over 55% in size; further: potency means the concentration at half of the fitted maximal effect
Procedure, shortened: as §3

[8] = qHTS RealTime-Glo MT Cell Viability Assay in HEK293 cells - 40 hour (AID 1224874); conditions: RealTime-Glo luminescence; max response: stronger effect = lower value; further: nearly all actives have a fitted effect of over 50% in size; further: potency means the concentration at half of the fitted maximal effect
Procedure, shortened: (§4)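 Luminescence, which tracks viable cell number through reduction of the prosubstrate to a NanoLuc substrate, was read over continuous 37 C culture. Cells (600/well) were premixed with reagent and rested 5 h before 23 nL of compound in DMSO was pinned.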

[9] = A CellTox Green Cytotoxicity Assay to monitor cytotoxicity in HEK293 cells - 24 hour (AID 1224875); conditions: CellTox Green fluorescence; series mostly up to 76.8 µM; further: nearly all actives have a fitted effect of over 45% in size; further: potency means the concentration at half of the fitted maximal effect; on activity change: on the % scale 0 is the no-effect control and ±100 the full control effect
Procedure, shortened: as §2

[10] = qHTS RealTime-Glo MT Cell Viability Assay in HepG2 cells - 32 hour (AID 1224877); conditions: RealTime-Glo luminescence; series mostly up to 76.8 µM; further: nearly all actives have a fitted effect of over 55% in size; further: potency means the concentration at half of the fitted maximal effect
Procedure, shortened: (§5)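 HepG2 suspension premixed with RealTime-Glo reagents is plated at 600 cells per well and left 5 h at 37 C/5% CO2. Compounds in DMSO then go in, and bioluminescence reflecting viable cell number is recorded over 40 h.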

[11] = A CellTox Green Cytotoxicity Assay to monitor cytotoxicity in HepG2 cells - 24 hour (AID 1224878); conditions: CellTox Green fluorescence; series mostly up to 76.8 µM; further: nearly all actives have a fitted effect of over 45% in size; further: potency means the concentration at half of the fitted maximal effect
Procedure, shortened: (§6)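 Real-time cytotoxicity: fluorescence of a cell-impermeant cyanine dye binding DNA of dead HepG2 cells, measured repeatedly (0–40 h) during compound exposure at 37 C. Cells seeded 600/well with reagent, dosed after 5 h.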

[12] = A CellTox Green Cytotoxicity Assay to monitor cytotoxicity in HepG2 cells - 40 hour (AID 1224879); conditions: CellTox Green fluorescence; series mostly up to 76.8 µM; further: nearly all actives have a fitted effect of over 40% in size; further: potency means the concentration at half of the fitted maximal effect
Procedure, shortened: as §6

[13] = A CellTox Green Cytotoxicity Assay to monitor cytotoxicity in HEK293 cells - 32 hour (AID 1224881); conditions: CellTox Green fluorescence; series mostly up to 76.8 µM; further: nearly all actives have a fitted effect of over 40% in size; further: potency means the concentration at half of the fitted maximal effect; on cytotoxicity increase: on the % scale 0 is the no-effect control and ±100 the full control effect
Procedure, shortened: as §2

[14] = A CellTox Green Cytotoxicity Assay to monitor cytotoxicity in HepG2 cells - 0 hour (AID 1224882); conditions: CellTox Green fluorescence; series mostly up to 76.8 µM; further: on the % scale 0 is the no-effect control and ±100 the full control effect; nearly all actives have a fitted effect of over 35% in size
Procedure, shortened: as §6

[15] = qHTS assay to identify small molecule agonists of H2AX - cell viability counter screen (AID 1224847; calls by dose curve; further: nearly all actives have a fitted effect of over 30% in size; further: potency means the concentration at half of the fitted maximal effect; on activity change, negative = cytotoxicity: top concentration of the series differs between compounds; on the % scale 0 is the no-effect control and ±100 the full control effect); conditions: CHO-K1 viability, CellTiter-Glo luminescence, 3 h; series mostly up to 154 µM
Procedure, shortened: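 We seed wild-type CHO-K1 cells overnight, treat them for 3 hr at 37C with compounds in 15-concentration series, and quantify remaining viability by CellTiter-Glo luminescence.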

[16] = A CellTox Green Cytotoxicity Assay to monitor cytotoxicity in HEK293 cells - 40 hour (AID 1224871); conditions: CellTox Green fluorescence; series mostly up to 76.8 µM; further: nearly all actives have a fitted effect of over 45% in size; further: potency means the concentration at half of the fitted maximal effect
Procedure, shortened: as §2

[17] = A CellTox Green Cytotoxicity Assay to monitor cytotoxicity in HepG2 cells - 16 hour (AID 1224876); conditions: CellTox Green fluorescence; series mostly up to 76.8 µM; further: nearly all actives have a fitted effect of over 45% in size; further: potency means the concentration at half of the fitted maximal effect
Procedure, shortened: as §6

[18] = qHTS RealTime-Glo MT Cell Viability Assay in HEK293 cells - 0 hour (AID 1224880); conditions: RealTime-Glo luminescence; series mostly up to 76.8 µM; further: nearly all actives have a fitted effect of over 45% in size; further: potency means the concentration at half of the fitted maximal effect
Procedure, shortened: as §4

[19] = qHTS RealTime-Glo MT Cell Viability Assay in HepG2 cells - 24 hour (AID 1224867); conditions: RealTime-Glo luminescence; series mostly up to 76.8 µM; further: nearly all actives have a fitted effect of over 50% in size; further: potency means the concentration at half of the fitted maximal effect
Procedure, shortened: as §5

COc1cc(C=C2CCC/C(=C\c3ccc(O)c(OC)c3)C2=O)ccc1O
inactive: activity change, positive = activation [2] -63.1% [at 42.5 µM] | Potency [4] | Potency [7] | Potency [9] | Potency [13] | Potency [14]
active: Potency [1] 8.41 µM | Potency [3] 23.9 µM | Potency [5] 23.9 µM | Potency [6] 21.3 µM | Potency [8] 21.3 µM | Potency [10] 23.9 µM | Potency [11] 23.9 µM | Potency [12] 21.3 µM

S=C(SSSSSSC(=S)N1CCCCC1)N1CCCCC1
active: Potency [16] 0.241 µM | Potency [6] 13.6 µM | Potency [8] 0.192 µM
inactive: activity change, negative = cytotoxicity [15] -11.5% [at 31.6 µM] | cytotoxicity [4] -0.227% [at 15.8 µM] | activity change, negative = cytotoxic [5] -10.6% [at 15.8 µM] | cytotoxicity increase [17] -6.85% [at 15.8 µM] | activity change, negative = cytotoxic [10] -24.5% [at 15.8 µM] | cytotoxicity [11] -0.0697% [at 15.8 µM] | activity change, negative = cytotoxicity [18] -11.8% [at 15.8 µM] | cytotoxicity [14] -6.55% [at 15.8 µM]

CSc1c(Cl)c(Cl)c(Cl)c(Cl)c1Cl
inactive: Potency [15] | Potency [19] | Potency [4] | Potency [5] | Potency [7] | max response [8] -20.6% | Potency [18]
active: Potency [16] 48.7 µM | Potency [17] 48.7 µM

CC(C)(C)CC(C)(C)c1ccccc1O
inactive: Potency [19] | Potency [4] | Potency [5] | Potency [7] | Potency [10] | Potency [18]
active: Potency [15] 90.3 µM | Potency [16] 39.1 µM | Potency [6] 39.1 µM | Potency [9] 39.1 µM | Potency [17] 24.7 µM | Potency [11] 27.7 µM | Potency [12] 34.9 µM

CN(C)CCOC(c1ccccc1)c1ccccc1 (tested in a mixture with another compound)
inactive: Potency [15] | Potency [19] | Potency [5] | Potency [16] | Potency [6] | Potency [7] | Potency [9] | Potency [17] | Potency [10] | Potency [11] | Potency [12] | Potency [18] | Potency [13] | Potency [14]

Clc1ccc(C(Cn2ccnc2)OCc2c(Cl)cccc2Cl)c(Cl)c1 (stereo unspecified)
inactive: activity change, positive = activation [2] -58.8% [at 42.5 µM] | Potency [4] | Potency [7] | Potency [9] | Potency [10]
active: Potency [1] 26.6 µM | Potency [3] 16.9 µM | Potency [8] 16.9 µM

C/C=C/C=N/NC(=O)c1ccncc1
inactive: Potency [15] | Potency [19] | Potency [6] | Potency [7] | max response [8] 11.4% | Potency [17] | Potency [11] | Potency [12] | Potency [18] | Potency [14]

CCN(CC)CCOC(=O)C1(C2CCCCC2)CCCCC1
inactive: Potency [19] | Potency [4] | Potency [5] | Potency [7] | Potency [10] | Potency [14]
active: Potency [15] 49.2 µM | Potency [16] 23.9 µM | Potency [6] 21.3 µM | Potency [9] 23.9 µM | Potency [17] 23.9 µM | Potency [11] 23.9 µM | Potency [12] 23.9 µM | Potency [13] 23.9 µM

CCN(CC)CCNc1ccc(CO)c2sc3ccccc3c(=O)c12
inactive: activity change, positive = activation [2] -56.6% [at 42.5 µM] | Potency [4] | Potency [9] | Potency [18] | Potency [13]
active: Potency [1] 13.3 µM | Potency [19] 23.9 µM | Potency [3] 16.9 µM | Potency [5] 21.3 µM | Potency [16] 23.9 µM | Potency [6] 16.9 µM | Potency [10] 23.9 µM | Potency [11] 16.9 µM | Potency [12] 13.4 µM

O=C1c2c(O)ccc([N+](=O)[O-])c2C(=O)c2c([N+](=O)[O-])ccc(O)c21
inactive: Potency [4] | Potency [16] | Potency [9] | Potency [17] | Potency [11] | Potency [12] | Potency [14]
active: Potency [1] 15.2 µM | Potency [19] 38.5 µM | Potency [3] 24.3 µM | Potency [6] 13.7 µM | Potency [7] 13.7 µM | Potency [8] 24.3 µM | Potency [18] 43.2 µM
